In all, about 320,000 compounds went through this assay and about 2,100 (0.66%) were called active. Inconclusive results (about 53%) are left out. Calls follow the shape of the dose curve; as a rule, active = well fitted inhibition curve with a large enough effect in the signal ratio, with a control signal flat (not every such curve was filed as active); inconclusive = small, poorly fitted or top-dose-only effect, or effect the other way, or a change in a side signal; inactive = flat fitted curve, though single readings scatter; the % refers to the signal ratio. This excerpt belongs to a sample that is enriched for actives.
Potency is read from the fitted curve at half-maximal effect.

A short description of this test: qHTS Assay for Lipid Storage Modulators in Drosophila S3 Cells.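 As to cell number change: cells counted by Cell Tracker Red CMTPX staining in the red channel.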 As to lipid storage change, negative = inhibition: % is scaled to controls: 0 for no effect and ±100 for the full control effect. Conditions: BODIPY lipid droplet fluorescence, 18-24 h, cells fed with added oleic acid; cell number change: measured here: cell count max response; series mostly up to 46.1 µM; lipid storage change, negative = inhibition: at the top concentration. The procedure, abridged:
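Drosophila S3 cells got compounds at several concentrations plus oleic acid (400 uM solution). Laser-scanning cytometry with 488 nm excitation read lipid droplets at 500-530 nm and cells at 575-640 nm. Percent activity was relative to 20 uM Triacsin C.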
Take `Cn1cc([N+](=O)[O-])c(C(=O)Nc2ccc(Br)cn2)n1`: the “lipid storage change, negative = inhibition” value was 1.79% (inactive). `Cc1nc2ccccc2nc(C)c1=NO`: the “lipid storage change, negative = inhibition” value was 8.33% (inactive) and the cell number change is 8.5%. Regarding `COc1ccccc1CNC(=O)COc1cc2c(c3oc(=O)cc(C)c13)CCC(C)(C)O2`, the “lipid storage change, negative = inhibition” value was -25.6% (inactive) and the cell number change is 5.31%. For `CCSc1nc(-c2ccccc2)c2cc(Cl)ccc2n1`, the “lipid storage change, negative = inhibition” value is 2.19% (inactive) and the cell number change was -8.68%. On to `CCOC(=O)c1cc(=O)c2c([N+](=O)[O-])ccc(OC)c2o1`, for which the “lipid storage change, negative = inhibition” value is -7.08% (inactive) and the cell number change was -14.1%. With `COc1ccccc1C1NC(=O)NC(C)=C1C(=O)OC1CCCCC1` (stereo not drawn), the “lipid storage change, negative = inhibition” value is -7.89% (inactive) and the cell number change was -18.5%. For the compound `Cc1c(C)c2ccc(OC(C)C(=O)N3CC[C@@]4(O)CCCC[C@H]4C3)c(C)c2oc1=O` (stereo partly drawn), the Potency is 5.8 µM (active) and the cell number change amounted to -28.5%. Consider `Cc1ccccc1CCN(C(=O)CN1C(=O)c2ccccc2S1(=O)=O)C(C(=O)NCC1CCCO1)c1ccncc1` (stereo not drawn), for which the “lipid storage change, negative = inhibition” value is 2.68% (inactive) and the cell number change was -7.43%. Regarding `Cc1ccc(Cc2cnc(NC(=O)C3CCCO3)s2)cc1` (stereo not drawn), the Potency is 2.06 µM (active) and the cell number change was 15.9%. As for `N#C/C(=C\c1cccc([N+](=O)[O-])c1)c1nnc2n1CCCCC2`, the Potency is 4.11 µM (active). For `Cc1ccc(-n2ncc3c(=O)n(-c4ccc(C)c(C)c4)c(C)nc32)cc1`, the “lipid storage change, negative = inhibition” value was 20.1% (inactive) and the cell number change worked out at -21%. Turning to `COc1cc(S(=O)(=O)NCc2ccncc2)c(OC)cc1Cl`, the “lipid storage change, negative = inhibition” value is 15.4% (inactive) and the cell number change is 12.7%. Consider `O=C(CC(=O)NN=C1CCCC1)NCCc1ccccc1`, for which the “lipid storage change, negative = inhibition” value was -9.12% (inactive) and the cell number change is 12%. With `CCc1cccc(CC)c1-n1c(SCC(=O)N2CCc3ccccc3C2)nnc1-c1cccnc1`, the Potency was 16.4 µM (active) and the cell number change was 1.33%. On to `O=C(CSc1nnc(-c2ccccc2)o1)NC1CC1`, for which the “lipid storage change, negative = inhibition” value is 2.05% (inactive) and the cell number change was -4.73%. Consider `CCCn1c(-c2cccc(F)c2)nc2c1c(=O)[nH]c(=O)n2Cc1ccccc1`, for which the result was inactive and the cell number change is 13.3%.

For the compound `COCCn1c(SCC(=O)NC(C)c2ccc(F)cc2)nc2ccccc21` (stereo not drawn), the result was inactive and the cell number change was 25.2%. `O=C(O)c1ccc(N/N=C2/CCCc3ccccc32)cc1`: the “lipid storage change, negative = inhibition” value is 1.14% (inactive) and the cell number change stood at 24.2%.

Turning to `CCOc1ccc(S(=O)(=O)Nc2cccc(C(=O)N3CCN(c4ccc(OC)cc4)CC3)c2)cc1`, the “lipid storage change, negative = inhibition” value was 6.02% (inactive) and the cell number change was -10.3%. Regarding `CN(CC(=O)Nc1ccccc1F)S(=O)(=O)c1ccc2c(c1)n(C)c(=O)c(=O)n2C`, the compound was classed as inactive and the cell number change is 1.35%. As to `O=C(COC(=O)c1ccc(S(=O)(=O)NCc2ccco2)cc1)NC1CCCCC1`, the “lipid storage change, negative = inhibition” value is 6.47% (inactive) and the cell number change worked out at 0.997%. Regarding `O=C(NN(CC(O)COc1ccccc1)CC(O)COc1ccccc1)c1ccccc1` (stereo not drawn), the “lipid storage change, negative = inhibition” value is -2.08% (inactive) and the cell number change came to -5.14%. For `O=C(CCn1[nH]c(=O)c2ccccc2c1=O)NCCO`, the Potency is 11.6 µM (active) and the cell number change was 1.53%. Consider `CS(=O)(=O)c1ccc(C(=O)Nc2ccc(N3CCOCC3)cc2)c(Cl)c1`, for which the “lipid storage change, negative = inhibition” value was -24.8% (inactive). In the case of `O=C(c1ccccc1)N1N=C(c2ccco2)CC1c1cccs1` (stereo not drawn), the “lipid storage change, negative = inhibition” value is -0.755% (inactive) and the cell number change was found to be 16.1%.

On to `COc1ccc(N(CC(=O)NCc2ccc3c(c2)OCO3)C(=O)c2csnn2)cc1`, for which the Potency is 1.16 µM (active) and the cell number change is -14.1%. For the compound `COc1ccccc1NC(=O)CC(NC1CCCCC1)C(=O)O` (stereo not drawn), the “lipid storage change, negative = inhibition” value is 3.12% (inactive) and the cell number change was found to be 3.03%. Take `CCOC(=O)C1(Cc2cccc(OC)c2)CCN(Cc2cc(OC)ccc2OC)CC1`: the “lipid storage change, negative = inhibition” value is -8.02% (inactive) and the cell number change worked out at -22.3%. Regarding `Cc1cc(C)nc(NS(=O)(=O)c2ccc(NC(=O)Nc3ccccc3F)cc2)n1`, the “lipid storage change, negative = inhibition” value was -5.13% (inactive) and the cell number change was -10.1%. For `COc1ccc(/C=C/C(=O)N2CCN(c3ccccc3)CC2)cc1S(=O)(=O)N1CCOCC1`, the “lipid storage change, negative = inhibition” value is 21.1% (inactive). Turning to `O=C(OCCCN=C1NS(=O)(=O)c2ccccc21)c1ccc(F)cc1`, the “lipid storage change, negative = inhibition” value is 19.4% (inactive) and the cell number change is -17.4%. For `O=C(CSc1nnnn1C1CCCCC1)Nc1ccc(F)cc1`, in that order: 0.247% (inactive) and -9.49%. Take `O=C(O)CSc1nnc(-c2ccc(Cl)cc2Cl)n1-c1ccccc1`: the compound was classed as inactive and the cell number change is 9.07%. `O=C(CN1C(=O)/C(=C/c2ccccc2)SC1=S)NC1CCS(=O)(=O)C1` (stereo not drawn): the “lipid storage change, negative = inhibition” value was -13.4% (inactive). Consider `Cc1cccc(NC(=O)CS(=O)(=O)c2cn(C)c3ccccc23)c1C`, for which the compound was called inactive.

Consider `Cc1[nH]c2ccccc2c1C(c1ccccn1)N1CCC(C(N)=O)CC1` (stereo not drawn), for which the call was inactive and the cell number change is -13.7%. As to `COc1ccc(CC(=O)OCC(=O)Nc2ccc(C(=O)Nc3ccc(OC)cc3)cc2)cc1`, the “lipid storage change, negative = inhibition” value is 0.407% (inactive) and the cell number change turned out to be 6.99%. `S=C(NCC1CCCO1)NC12CC3CC(CC(C3)C1)C2` (stereo not drawn): the compound was classed as inactive and the cell number change was 5.13%. Consider `CC(c1ccccc1)C1C(C#N)=C(N)OC2=C1C(=O)CC(C)(C)C2` (stereo not drawn), for which the “lipid storage change, negative = inhibition” value is 6.38% (inactive). Regarding `CC1(C)CC(=O)CC(C)(C)N1OC(=O)c1ccccn1`, the Potency is 32.6 µM (active). With `CC1=C(C(=O)OC(C)C)C(c2ccccc2)NC(=O)N1C` (stereo not drawn), the compound was classed as inactive. Take `CCCN1CN(Cc2ccccc2)CC2=C1CC(C)(C)CC2=O`: the “lipid storage change, negative = inhibition” value is -10.6% (inactive) and the cell number change was found to be -2.17%. Take `COc1cc2[nH]c(=O)n(Cc3ccc(C(=O)NCC4CCCO4)cc3)c(=O)c2cc1OC` (stereo not drawn): the “lipid storage change, negative = inhibition” value was 4.38% (inactive) and the cell number change was 12.5%. Turning to `COc1ccc(NC(=O)CCN2CCCC(C)C2)cc1` (stereo not drawn), the “lipid storage change, negative = inhibition” value was 0.0368% (inactive) and the cell number change stood at 17%. `CCCCCCCC(=O)N/N=C/c1ccc([N+](=O)[O-])o1`: the “lipid storage change, negative = inhibition” value is -11.4% (inactive) and the cell number change worked out at -5.79%. For `Cc1ccccc1NC(=O)C(C)c1cccc(C(=O)c2ccccc2)c1` (stereo not drawn), in that order: -6.86% (inactive) and 28.9%.
